D2 PAM-1 – human D2 receptor positive allosteric modulation; P14416; DiscoveRx D2 beta-arrestin cells, luminescence, 90 min; 100% = 57 uM dopamine signal; potentiation, % (concentration not given with the values); 0.23% of 360,000 active; in the data active means potentiation above about 50%; inconclusive means mostly about 30% to 49%
Target sequence (P14416 whole entry, looked up): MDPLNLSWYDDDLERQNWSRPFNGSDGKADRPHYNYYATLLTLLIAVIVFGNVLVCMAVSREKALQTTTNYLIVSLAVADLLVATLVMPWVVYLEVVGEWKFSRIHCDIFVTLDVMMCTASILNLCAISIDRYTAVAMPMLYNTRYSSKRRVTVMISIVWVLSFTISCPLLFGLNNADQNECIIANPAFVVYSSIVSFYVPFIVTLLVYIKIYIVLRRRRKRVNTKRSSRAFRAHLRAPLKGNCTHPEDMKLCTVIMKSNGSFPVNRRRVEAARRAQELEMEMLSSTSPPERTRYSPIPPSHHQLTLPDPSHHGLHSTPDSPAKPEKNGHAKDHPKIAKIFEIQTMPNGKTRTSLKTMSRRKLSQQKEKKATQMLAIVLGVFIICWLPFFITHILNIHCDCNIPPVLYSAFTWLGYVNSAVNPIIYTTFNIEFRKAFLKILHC
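PathHunter D2 cells, attached overnight at 37 deg C, received compound in DMSO plus dopamine at EC20 (50 nM final) for 90 min at 37 deg C. Beta-arrestin recruitment was read as luminescence after 1 h with detection reagent at ambient temperature.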
D2 ag-1 – human D2 receptor agonism in beta-arrestin assay. P14416. DiscoveRx PathHunter D2 beta-arrestin, luminescence, 90 min; 100% = 57 uM dopamine signal. activation, % (no concentration beside the values). 0.084% of 360,000 active. AID 624465; in the data active means activation above about 40%; inconclusive means between about 15% and that limit
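Agonist mode: compounds alone added to overnight-plated D2 PathHunter cells for 90 min at 37 C, with 57 uM final dopamine (EC100) defining full response. Beta-arrestin recruitment detected by chemiluminescent reagent, read after 1 h at ambient temperature.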
D2 ag-2 – activates the human D2 dopamine receptor. 0.53% of 340,000 active. HEK293 T-REx D2 cells, calcium flux agonist mode. P14416. activation, % at 2 µM;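 active means activation over 3 SD above normal in the single-dose calcium agonist read, cut at about 30% in these data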
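In this primary screen, compounds producing a positive calcium signal within 180 s of addition to tetracycline-induced, force-coupled HEK293 Trex D2 cells are flagged; cells are dye-loaded with a no-wash calcium kit beforehand.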
D2 PAM-2 – positively modulates the human D2 dopamine receptor allosterically | P14416 | HEK293 T-REx D2, calcium flux, EC20 dopamine potentiation | AID 485347 | 0.34% of 340,000 active | potentiation, % at 10 µM;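 active means potentiation over 3 SD above the plate norm, cut at about 30% in these data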
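Cells plated with tetracycline inducer and held overnight at 30 C; calcium dye loaded 30–90 min at room temperature; baseline taken, compound added and read 180 s; EC20 dopamine then added and read 180 s.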
D2 antagonist – antagonists of human D2 dopamine receptor; P14416; HEK293 TREx D2 cells, calcium flux, dopamine EC80; inhibition, % at 10 µM; 2% of 340,000 active; in the data active means inhibition above about 30%; inactive means below that, where a call was filed
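Measurement of antagonist activity uses fluorescent calcium dye in inducible HEK293 T-REx D2 cells: 10 s baseline, compound addition with 180 s read, EC80 dopamine addition with a further 180 s read.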
Of the large screens only hits and unclear results are named; the others gave an inactive call. Compounds with a hit are over-represented: about 2.4% of the library has one in this group of screens.

O=S(=O)(c1ccccc1)c1nc(-c2ccccc2F)oc1N1CCOCC1	none (no result: D2 PAM-1, D2 ag-1, D2 antagonist)
CCN(Cc1ccccc1)C(=O)Cn1ncc2c(=O)oc3ccc(C)cc3c21	none (no result: D2 PAM-1, D2 ag-1, D2 ag-2, D2 antagonist)
CCc1cccc(C)c1NC(=O)CN1C(=O)c2c(c3ccccc3n2C)C1c1ccc(OC)cc1 (stereo not given)	none (no result: D2 PAM-1, D2 ag-1, D2 antagonist)
CCNc1nc(CSc2ccccc2)nc2sc(C)c(C)c12	D2 antagonist 39
CSc1ccc(N=Nc2c(C)[nH]n(C)c2=O)cc1	none
Cc1nnc(SCC(=O)Nc2nccs2)s1	D2 antagonist 34
O=C1c2ccccc2NC2CCCCCN12 (stereo not given)	D2 PAM-2 30
Cc1ccc2c(c1Br)/C(=N/N1C(=O)c3ccccc3C1=O)C(=O)N2	none
Cc1cccc(C(=O)N2CCCC(N3CCN(c4cccc(Cl)c4)CC3)C2)n1 (stereo not given)	none
O=C(CN1C(=O)C2C3C=CC(C3)C2C1=O)N1CC(=O)N(CCc2ccccc2)C(=O)C1 (stereo not given)	none
CC1CCN(C(=O)Cn2cnc3c2c(=O)n(C)c(=O)n3C)c2ccccc2S1 (stereo not given)	D2 antagonist 45
Nc1nc(NCCc2ccccc2)nc(NCCO)c1[N+](=O)[O-]	D2 PAM-2 34
COc1cc(/C=C2\CC/C(=C\c3cc(OC)c(O)c(OC)c3)C2=O)cc(OC)c1O	none
CC(C)CCNC(=O)CCn1c(=S)oc2ccccc21	D2 PAM-2 44
O=C(NC1CCCCCC1)c1cc2c(Cl)nc3ccccc3c2s1	none (no result: D2 PAM-1, D2 ag-1, D2 antagonist)
COc1cccc(NC(=O)CSc2nc3c(c(-c4ccco4)c2C#N)CCCC3)c1	D2 PAM-2 41.7
O=C(CCN1CCOCC1)NNC(=O)c1ccc(Cl)c([N+](=O)[O-])c1	none (no result: D2 ag-2, D2 PAM-2, D2 antagonist)
c1ccc(CCc2nc(-c3ccccc3)no2)cc1	D2 PAM-2 39.0
O=C(CN1C(=O)COc2ccc(S(=O)(=O)N3CCCC3)cc21)N1CCCC1	none
S=C(NCCc1ccccc1)N1CCC2CC1c1cc(-c3ccc4c(c3)OCO4)ccc12 (stereo not given)	none (no result: D2 ag-2, D2 PAM-2, D2 antagonist)
CC1CC(C)CN(CCOc2ccccc2-c2ccccc2)C1 (stereo not given)	D2 antagonist 78.8
Cc1ccccc1NC(=O)c1ccc(NC(=O)c2ccco2)cc1	D2 antagonist 45
O=C(Nc1nccs1)C1CC(=O)N(Cc2ccco2)C1 (stereo not given)	D2 PAM-2 46
Cc1ccc(C(=O)COC(=O)C2CC(=O)N(c3nc(-c4ccccc4)cs3)C2)cc1 (stereo not given)	D2 antagonist 34
CCN1/C(=C/C=C/c2sc3ccccc3[n+]2CC)Sc2ccccc21	none (no result: D2 ag-2, D2 PAM-2, D2 antagonist)
COc1ccccc1C1CCN(Cc2ccccc2)CC1	D2 ag-2 32.1, D2 antagonist 83.2
N/C(=N\OC(=O)c1cc(-c2ccccc2)nc2ccccc12)c1ccccn1	D2 ag-1 48.4
O=C(N/C=N/OCc1ccc(Cl)cc1Cl)NOCc1c(Cl)cccc1Cl	D2 antagonist 31
N#C/C(=C\c1c(Cl)cccc1Cl)c1nc2ccccc2o1	D2 PAM-1 58, D2 ag-1 inconclusive
CCOc1ccccc1NC(=O)NCc1ccc2c(c1)OCO2	none
COc1ccccc1NS(=O)(=O)c1ccc(C(=O)NCC(c2ccco2)N(C)C)cc1 (stereo not given)	none
COc1ccccc1CN1C[C@@H]2C[C@@H](c3ccccc3C)N3CCC[C@@]23C1=O	none
O=C(COc1ccc(Br)cc1)NCC1COc2ccccc2O1 (stereo not given)	D2 antagonist 33
CCc1ccc(NC(=O)c2cnn(-c3c(C)cccc3C)c2C2CCN(C(=O)OC(C)(C)C)CC2)cc1	none (no result: D2 PAM-1, D2 ag-1, D2 antagonist)
O=C(c1nc2ncccn2n1)N1CCN(c2ccc(F)cc2)CC1	D2 PAM-2 31
CCn1nnc(NC(=O)c2ccco2)n1	D2 antagonist 69.4
CCOc1ccc(CNC(=O)Cn2cc3c(n2)-c2c(oc(C(=O)N4CCOCC4)c2C)CC3)cc1	none (no result: D2 PAM-1, D2 ag-1, D2 antagonist)
O=C(Cn1nnc(-c2ccccc2NC(=O)c2ccccc2F)n1)NCc1ccco1	D2 antagonist 33
Cc1cc(C)cc(NC(=O)COC(=O)c2ccc(CN3CCCC3=O)cc2)c1	none
COc1cc(/C=C2/C(=O)CNC2=O)ccc1O	D2 ag-2 37
Cc1csc(/C(=N/OC(=O)c2ccco2)C(N)=O)n1	D2 antagonist 42
O=C(Nc1cc(C(F)(F)F)ccc1N1CCOCC1)c1cncc(Br)c1	D2 antagonist 31
Cc1cccc(Cc2c(C)nc3nc(SCC(=O)NC4CCCCC4)nn3c2C)c1	none (no result: D2 PAM-1, D2 ag-1, D2 antagonist)
CC(=O)Nc1cccc(Oc2ncnc3scc(-c4ccc(C(C)C)cc4)c23)c1	none
O=C(NC1CC2CCCC(C1)N2Cc1ccccc1)c1cccc(F)c1 (stereo not given)	D2 antagonist 84
CC1CCCC(NC(=O)CC2Nc3ccccc3NC2=O)C1C (stereo not given)	D2 antagonist 30.5
COc1cc(C(=O)Nc2ccccc2N2CCCCC2)cc(OC)c1OC	none
C(=N\Nc1nc2ccccc2s1)/c1cccs1	D2 antagonist 37.5
Cc1cc(C)c(NC(=O)CSCc2c(C)noc2C)c(C)c1	D2 antagonist 49
COc1ccccc1OCc1cc(C(=O)N(C)CCC2CCCCO2)no1 (stereo not given)	none
CN(CC(=O)NCCc1ccc(Cl)cc1)S(=O)(=O)c1cccs1	none
COc1cccc(N2CCN(C3OC(=O)c4ccccc43)CC2)c1 (stereo not given)	D2 antagonist 30.5
Cc1noc(C)c1S(=O)(=O)N(C)C[C@H]1Oc2ccc(NS(=O)(=O)c3cn(C)cn3)cc2C(=O)N([C@H](C)CO)C[C@@H]1C	none (no result: D2 ag-2, D2 PAM-2, D2 antagonist)
O=C(CSc1cn(CC(=O)N2CCCCC2)c2ccccc12)NCc1ccccc1	none (no result: D2 PAM-1, D2 ag-1, D2 antagonist)
COc1ccc(C(=O)n2nc(-c3ccco3)nc2NCc2cccs2)cc1OC	none (no result: D2 PAM-1, D2 ag-1, D2 antagonist)
Fc1ccccc1N1CCN(C2CCCN(Cc3cccc(C(F)(F)F)c3)C2)CC1 (stereo not given)	D2 antagonist 55
COc1ccc(-c2nnc(SCc3ccccn3)n2C)cc1	none
CCOC(=O)CSc1nnc(NC(=O)c2cc([N+](=O)[O-])cc([N+](=O)[O-])c2)s1	D2 PAM-1 63.4
COC(=O)c1cc(C(=O)OCC(=O)NC2CCS(=O)(=O)C2)cc([N+](=O)[O-])c1 (stereo not given)	none
S=C(Nc1ccc(Cl)cc1)NC1CCN(Cc2ccccc2)CC1	D2 antagonist 69.4
COc1ccc(NC(=O)CN2CCN(c3ccc(F)cc3)CC2)cc1Cl	none
Cc1c(Cl)cccc1NC(=O)NCc1c(-n2cccc2)sc2c1CCCC2	none (no result: D2 PAM-1, D2 ag-1, D2 antagonist)
COc1ccc(NC(=O)C/C(C)=N/NC(=O)CCc2ccccc2)c(OC)c1	D2 antagonist 40
COc1ccc(NC(=O)CSc2nnc(-c3cccs3)o2)cc1	none (no result: D2 PAM-1, D2 ag-1, D2 antagonist)
O=C(Nc1ccccc1N1CCOCC1)c1cc(-c2ccco2)nc2ccccc12	none

Screening results as filed in PubChem.
